Results from PubChem BioAssay (EPA / NIEHS).
Active and inactive are the calls of the source. The calls were made as follows: active = hit-call score of the fitted dose curve at least 0.9, where 1 is the maximum; inactive = score below 0.9.

Key:
[1] = read-out: Transforming growth factor beta 1 (TGFb1), TGFB1 (gene 7040); assay: BSK_KF3CT_TGFb1: BioMAP Diversity Plus: KF3CT Assay for Transforming growth factor beta 1 (TGFb1) Biomarker Activity (AID 2283072); details: primary human keratinocytes with fibroblasts; actives raise or lower the signal
Outline: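 Read-out: ELISA for TGF-b1 in keratinocyte/foreskin fibroblast human skin co-culture, 24 h after dosing; bidirectional curve fit vs DMSO baseline; gain or loss of signal scored.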

[2] = read-out: C-C motif chemokine 2 (Homo sapiens) (UniProt P13500); assay: BSK_KF3CT_MCP1: BioMAP Diversity Plus: KF3CT Assay for Monocyte Chemoattractant Protein 1 (MCP1/CCL2) Biomarker Activity (AID 2283073); details: primary human keratinocytes with fibroblasts; actives raise or lower the signal
Outline: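 ELISA readout of MCP-1 after 24 h chemical dosing of a human skin primary co-culture of keratinocytes and foreskin fibroblasts. Activity was fitted in both directions against DMSO.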

[3] = read-out: urokinase plasminogen activator (uPA), PLAU (gene 5328); assay: BSK_KF3CT_uPA: BioMAP Diversity Plus: KF3CT Assay for urokinase plasminogen activator (uPA) Biomarker Activity (AID 2283075); details: primary human keratinocytes with fibroblasts; actives raise or lower the signal
Outline: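 ELISA read-out of uPA 24 h after dosing human skin keratinocytes co-cultured with foreskin fibroblasts. Signal change fitted both ways relative to DMSO; sulforhodamine B on parallel cultures marks overt cytotoxicity.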

CD40, CD40 (gene 958) [4] = assay: BSK_LPS_CD40: BioMAP Diversity Plus: LPS Assay for CD40 Biomarker Activity (AID 2283076); details: primary human HUVEC with PBMC; actives raise or lower the signal
Outline: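 Cells were dosed, incubated 24 h, then assayed for CD40 by ELISA. Gain or loss of signal was analysed relative to DMSO controls. The culture paired human umbilical vein endothelium with peripheral blood mononuclear cells.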

[5] = read-out: E-selectin (Homo sapiens) (UniProt P16581); assay: BSK_LPS_Eselectin: BioMAP Diversity Plus: LPS Assay for Eselectin Biomarker Activity (AID 2283077); details: primary human HUVEC with PBMC; actives raise or lower the signal
Outline: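 Primary human vascular co-culture (endothelium plus PBMC) was dosed with chemical, then E-selectin quantified by ELISA at 24 h. Endpoint values derive from bidirectional curve fitting relative to DMSO.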

[6] = read-out: Interleukin-8 (IL8), CXCL8 (gene 3576); assay: BSK_LPS_IL8: BioMAP Diversity Plus: LPS Assay for Interleukin-8 (IL8) Biomarker Activity (AID 2283078); details: primary human HUVEC with PBMC; actives raise or lower the signal
Outline: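 Readout is IL-8 by ELISA, taken 24 h after compounds were added to LPS-stimulated endothelial/PBMC co-cultures. Both increases and decreases relative to DMSO control were scored through bidirectional fitting.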

[7] = BSK_LPS_SRB: Viability Assessment in the BioMAP Diversity Plus: LPS Assay (AID 2283079); details: primary human HUVEC with PBMC;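 also: total protein by sulforhodamine B absorbance as a cytotoxicity measure; measured one day after compound addition; fitted in both directions against DMSO so loss or gain of signal counts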
Outline: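 Readout is SRB absorbance at 560 nm (0.1% stain, TCA-fixed parallel cultures) as a total-protein cytotoxicity measure. Cells: primary human umbilical vein endothelium plus peripheral blood mononuclear cells, 24 h after chemical exposure; DMSO served as baseline.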

[8] = read-out: Interleukin-1 alpha (IL1a), IL1A (gene 3552); assay: BSK_LPS_IL1a: BioMAP Diversity Plus: LPS Assay for Interleukin-1 alpha (IL1a) Biomarker Activity (AID 2283080); details: primary human HUVEC with PBMC; actives raise or lower the signal
Outline: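 ELISA read-out of IL-1 alpha from a human primary vascular co-culture (endothelium plus PBMC) under LPS, sampled 24 hours post-dosing. Activity was fitted in both directions relative to DMSO controls.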

[9] = read-out: Macrophage colony-stimulating factor (MCSF), CSF1 (gene 1435); assay: BSK_LPS_MCSF: BioMAP Diversity Plus: LPS Assay for Macrophage colony-stimulating factor (MCSF) Biomarker Activity (AID 2283083); details: primary human HUVEC with PBMC; actives raise or lower the signal
Outline: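 ELISA readout of M-CSF after 24 h compound exposure in a human endothelial/PBMC co-culture. Activity, in either direction, is fitted relative to DMSO vehicle.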

[10] = read-out: Tissue Factor, F3 (gene 2152); assay: BSK_LPS_TissueFactor: BioMAP Diversity Plus: LPS Assay for Tissue Factor Biomarker Activity (AID 2283084); details: primary human HUVEC with PBMC; actives raise or lower the signal
Outline: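 ELISA signal for cell-surface Tissue Factor (CD142) was read 24 h after compound dosing of an LPS-stimulated human endothelial–PBMC primary co-culture. Gain or loss of signal was scored relative to DMSO.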

[11] = read-out: Tumor necrosis factor (Homo sapiens) (UniProt P01375); assay: BSK_LPS_TNFa: BioMAP Diversity Plus: LPS Assay for Tumour Necrosis Factor alpha (TNFa) Biomarker Activity (AID 2283085); details: primary human HUVEC with PBMC; actives raise or lower the signal;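 as to AC50: TNFa protein level quantified by ELISA in the co-culture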
Outline: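 HUVEC/PBMC co-culture, LPS-stimulated; 24 h post-dose; TNFa by ELISA; gain or loss of signal fitted bidirectionally vs DMSO baseline.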

[12] = read-out: Vascular cell adhesion molecule 1 (VCAM1), VCAM1 (gene 7412); assay: BSK_LPS_VCAM1: BioMAP Diversity Plus: LPS Assay for Vascular cell adhesion molecule 1 (VCAM1) Biomarker Activity (AID 2283086); details: primary human HUVEC with PBMC; actives raise or lower the signal
Outline: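 ELISA read-out of VCAM-1 at 24 h post-dosing in an LPS-driven HUVEC/PBMC primary human co-culture; gain or loss of signal fitted bidirectionally against DMSO baseline. Cytotoxicity tracked in parallel cultures by SRB total-protein staining.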

CD38, CD38 (gene 952) = assay: BSK_SAg_CD38: BioMAP Diversity Plus: SAg Assay for CD38 Biomarker Activity (AID 2283087); details: primary human HUVEC with PBMC; actives raise or lower the signal
Outline: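 Measures CD38 on a human endothelial/PBMC co-culture driven by SEB and TSST-1, 24 h after compound exposure, using ELISA with fluorescence detection; DMSO defines baseline for bidirectional curve fitting.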

CD40, CD40 (gene 958) [13] = assay: BSK_SAg_CD40: BioMAP Diversity Plus: SAg Assay for CD40 Biomarker Activity (AID 2283088); details: primary human HUVEC with PBMC; actives raise or lower the signal
Outline: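 Compounds were dosed onto a human primary endothelial–PBMC co-culture, and after 24 h CD40 was quantified by ELISA using a fluorescence signal. Activity in either direction was fitted relative to DMSO.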

CD69, CD69 (gene 969) = assay: BSK_SAg_CD69: BioMAP Diversity Plus: SAg Assay for CD69 Biomarker Activity (AID 2283089); details: primary human HUVEC with PBMC; actives raise or lower the signal
Outline: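 Primary human vascular co-culture (umbilical vein endothelium with peripheral blood mononuclear cells) exposed to test chemical for 24 h. CD69 levels quantified by fluorescence ELISA; DMSO served as negative control for bidirectional fitting.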

[14] = read-out: Monocyte Chemoattractant Protein-1 (MCP1), CCL2 (gene 6347); assay: BSK_SAg_MCP1: BioMAP Diversity Plus: SAg Assay for Monocyte Chemoattractant Protein-1 (MCP1) Biomarker Activity (AID 2283090); details: primary human HUVEC with PBMC; actives raise or lower the signal
Outline: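 Values derive from bidirectional fitting of ELISA-measured MCP1 against DMSO controls. Readings were taken 24 h after dosing human vascular endothelial cells co-cultured with peripheral blood mononuclear cells under superantigen stimulation.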

[15] = read-out: E-selectin (Homo sapiens) (UniProt P16581); assay: BSK_SAg_Eselectin: BioMAP Diversity Plus: SAg Assay for Eselectin Biomarker Activity (AID 2283091); details: primary human HUVEC with PBMC; actives raise or lower the signal
Outline: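 Co-culture: HUVEC + PBMC. Dose compound; 24 h. ELISA for E-selectin. Bidirectional fit vs DMSO.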

[16] = read-out: Monocyte Chemoattractant Protein-1 (MCP1), CCL2 (gene 6347); assay: BSK_LPS_MCP1: BioMAP Diversity Plus: LPS Assay for Monocyte Chemoattractant Protein-1 (MCP1) Biomarker Activity (AID 2283081); details: primary human HUVEC with PBMC; actives raise or lower the signal
Outline: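 Human endothelial–PBMC co-cultures were dosed with chemical, then LPS-driven MCP-1 levels were quantified by ELISA at 24 h. Activity in either direction was fitted versus DMSO negative control.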

Measured: AC50

E-selectin (Homo sapiens), sequence (P16581 whole entry, looked up): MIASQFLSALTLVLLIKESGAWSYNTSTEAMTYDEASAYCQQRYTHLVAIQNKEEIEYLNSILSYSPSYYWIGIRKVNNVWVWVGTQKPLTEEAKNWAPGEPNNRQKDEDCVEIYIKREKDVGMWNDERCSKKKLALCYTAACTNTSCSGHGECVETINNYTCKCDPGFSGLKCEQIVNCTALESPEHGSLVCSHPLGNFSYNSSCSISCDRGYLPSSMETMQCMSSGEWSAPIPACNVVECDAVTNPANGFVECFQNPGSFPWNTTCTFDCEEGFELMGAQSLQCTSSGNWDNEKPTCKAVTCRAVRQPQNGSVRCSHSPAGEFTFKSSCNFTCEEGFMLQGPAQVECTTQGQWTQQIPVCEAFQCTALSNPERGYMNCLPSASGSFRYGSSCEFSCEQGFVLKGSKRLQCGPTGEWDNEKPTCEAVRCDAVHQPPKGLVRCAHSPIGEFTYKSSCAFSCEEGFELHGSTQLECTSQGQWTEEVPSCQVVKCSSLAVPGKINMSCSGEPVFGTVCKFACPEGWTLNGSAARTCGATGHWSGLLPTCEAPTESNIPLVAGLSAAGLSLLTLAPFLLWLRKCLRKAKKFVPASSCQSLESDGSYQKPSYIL
Tumor necrosis factor (Homo sapiens), sequence (P01375 whole entry, looked up): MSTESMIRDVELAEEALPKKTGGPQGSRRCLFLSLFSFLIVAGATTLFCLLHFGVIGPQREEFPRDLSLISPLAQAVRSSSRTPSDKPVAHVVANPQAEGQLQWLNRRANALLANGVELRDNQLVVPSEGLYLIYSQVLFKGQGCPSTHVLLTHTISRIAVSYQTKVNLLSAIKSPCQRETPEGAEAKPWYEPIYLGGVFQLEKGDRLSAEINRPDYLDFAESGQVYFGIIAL

Nc1ccc2c(c1)C(=O)c1ccccc1C2=O
active: [11] 5.74 µM
not listed: [16]
inactive: all other assays above

COC(=O)c1ccc(O)cc1
not listed: CD40, CD40 (gene 958) [13]
inactive: all other assays above

c1cc(-c2ccncc2)ccn1
not listed: CD69, CD69 (gene 969)
inactive: all other assays above

CCCCc1ccc2c(n1)[C@@H](c1ccc(OC)cc1C[C@H](C)C(=O)O)[C@H](C(=O)O)[C@H]2c1ccc2c(c1)OCO2
inactive: all assays above

Clc1cc(Cl)c(Cl)cc1Cl
not listed: CD40, CD40 (gene 958) [13]
inactive: all other assays above

CCOC(=O)C(C)(C)Oc1ccc(Cl)cc1
not listed: CD40, CD40 (gene 958) [13] | [16]
inactive: all other assays above

Cc1ccc(Cl)cc1
not listed: CD69, CD69 (gene 969)
inactive: all other assays above

COc1ccc2c(c1)c(CC(=O)O)c(C)n2C(=O)c1ccc(Cl)cc1
not listed: CD40, CD40 (gene 958) [13] | CD69, CD69 (gene 969) | [16]
inactive: all other assays above
